In the supplement of paper PMC10849652:
Of roughly 8,800 targets only a part is listed; those with a hit were picked by preference. About 0.5% of all pairs of compound and target were hits. Unmarked numbers belong to inactive results.

These targets were tested with c1ccc([C@@H]2C[C@H]2NC2CCNCC2)cc1 (assay: log2 fold change, soluble protein after heating vs DMSO (PISA); higher = thermal stabilisation; K562 lysate, 10 uM; active = over 0.2 and 3.5 SD of the protein, either way, in both replicates (recomputed)).
In short: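 K562 pellets were dounce-homogenised in PBS pH 7.4 with 1 mM MgCl2, and the crude extract at 1 mg/mL protein was treated with 10 μM compound for 30 min. Aliquots were heated for 3 min across 48°C-58°C, pooled, and brought to 0.5% NP-40 at 4°C; soluble protein was the supernatant after 21,000xg for 90 min. Soluble protein was quantified by TMTpro 16plex LC-MS/MS with channel sums equalised, and reported as log2 fold change in thermal stability against DMSO controls, with values from duplicates.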

Sequence of UniProt P50225 (P50225 whole entry, looked up): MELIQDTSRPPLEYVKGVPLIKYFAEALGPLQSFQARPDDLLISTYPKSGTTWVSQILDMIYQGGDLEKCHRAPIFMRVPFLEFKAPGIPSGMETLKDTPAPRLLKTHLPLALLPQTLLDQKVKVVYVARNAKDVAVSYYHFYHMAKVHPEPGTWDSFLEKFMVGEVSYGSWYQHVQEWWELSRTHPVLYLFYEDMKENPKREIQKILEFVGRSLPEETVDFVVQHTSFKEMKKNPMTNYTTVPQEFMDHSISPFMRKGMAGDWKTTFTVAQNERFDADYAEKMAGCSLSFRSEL
Sequence of UniProt Q9UJZ1 (Q9UJZ1 whole entry, looked up): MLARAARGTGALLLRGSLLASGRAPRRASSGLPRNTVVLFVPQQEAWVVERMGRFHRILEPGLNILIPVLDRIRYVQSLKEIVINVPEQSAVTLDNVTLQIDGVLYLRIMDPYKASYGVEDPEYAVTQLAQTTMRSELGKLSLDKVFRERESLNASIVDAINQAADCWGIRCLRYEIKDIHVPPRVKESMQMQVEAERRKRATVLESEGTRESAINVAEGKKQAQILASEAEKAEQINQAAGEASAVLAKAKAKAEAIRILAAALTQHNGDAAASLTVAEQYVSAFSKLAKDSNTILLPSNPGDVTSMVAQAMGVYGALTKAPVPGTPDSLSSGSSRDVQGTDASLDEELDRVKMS
Sequence of UniProt O00161 (O00161 whole entry, looked up): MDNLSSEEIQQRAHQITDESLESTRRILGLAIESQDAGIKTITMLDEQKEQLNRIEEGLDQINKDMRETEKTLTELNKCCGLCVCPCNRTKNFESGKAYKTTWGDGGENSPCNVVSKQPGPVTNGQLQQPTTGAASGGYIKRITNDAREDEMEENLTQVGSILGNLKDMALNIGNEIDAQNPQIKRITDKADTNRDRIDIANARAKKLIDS

Target	log2 fold change
SNAP23 (UniProt O00161)	0.066
STOML2 (UniProt Q9UJZ1)	-0.008
SULT1A1 (UniProt P50225)	0.088
